Measurements reported in PubChem BioAssay AID485364 (National Center for Advancing Translational Sciences (NCATS), 2010).
The campaign covered roughly 360,000 compounds. About 11,000 (3.1%) were called active. Another 4% or so got no clear call; they are omitted. The full list was thinned out, with actives kept by preference. Values without a mark were called inactive. Calls come from the whole dose curve; as a rule, active = well fitted inhibition curve with a large enough effect; inconclusive = small, poorly fitted or top-dose-only effect; inactive = no such curve, though single readings can be large or run the other way.

What follows are compounds tested against Schistosoma mansoni thioredoxin glutathione reductase (TGR) (UniProt Q962Y6) (assay: qHTS Assay for the Inhibitors of Schistosoma Mansoni Peroxiredoxins). Conditions: purified TGR, DTNB reduction, TNB absorbance 405 nm; series mostly up to 114 µM; activity change, negative = inhibition: at the top concentration.
Summary of the method: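 TGR 20 nM + NADPH 100 uM (dispensed conc.), cpd preinc 15 min RT; start with NADPH (500 uM addition) then DTNB (15 mM addition). Kinetic TNB absorbance, 405 nm filter. Four-parameter Hill fit across titration.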
% is set by controls: 0 for no effect and ±100 for the full control effect; potency is the fitted concentration of half-maximal effect.
Note: nearly all actives have a fitted effect of over 60% in size.

Row | SMILES | activity change, negative = inhibition [%] | Potency
1 | O=C(NCCCN1CCOCC1)c1ccc([N+](=O)[O-])cc1[N+](=O)[O-] | 0.872 | –
2 | COc1ccc(C(=O)OCC(=O)N2CC(=O)Nc3ccccc32)cc1Br | 0.0642 | –
3 | O=C(N/N=C/C=C/c1ccco1)c1cccs1 | – | 3.55 µM (active)
4 | CCC(Sc1nc2n[nH]c(C)c2c(=N)n1-c1ccccc1Cl)C(=O)N(CC)CC (configuration not stated) | 6.06 | –
5 | CCCNC(=O)C1CCC(Cn2c(=O)c3sccc3n(Cc3ccccc3F)c2=O)CC1 (configuration not stated) | -0.604 | –
6 | Cc1cccc(NC(=O)C2CCCN2S(=O)(=O)c2cccc3nsnc23)c1C (configuration not stated) | 10.6 | –
7 | Cc1ccc(C)n1-c1nnc(N2CCC(C(=O)NCc3ccccc3Cl)CC2)s1 | -21.1 | –
8 | COc1ccc(-n2c(=O)c3c(c4cc(OC)ccc4n3C)n(Cc3cccc(C)c3)c2=O)cc1 | -3.96 | –
9 | COc1cc(C)ccc1OCCSc1nc2ccc(NC(=O)c3ccc(C)cc3)cc2s1 | -0.0299 | –
10 | CC(=O)Nc1ccc(S(=O)(=O)N2CCSCC2)cc1 | 5.01 | –
11 | COc1ccc2c(c1)C=C(C(=O)NCc1cc(Br)ccc1OC)CO2 | -6.94 | –
12 | Cc1ccc(CNC(=O)C2(C(F)(F)F)C/C(=C\Cc3ccccc3)CCCO2)o1 (configuration not stated) | – | 20 µM (active)
13 | Cc1ccc(OCc2nnc(SC3CCc4ccccc4C3=O)n2C)cc1 (configuration not stated) | – | 17.8 µM (active)
14 | Cc1ccccc1CN1CCC(CNC(=O)c2c(C)oc3ncnc(N4CCCCC4)c23)CC1 | 9.84 | –
15 | CCCCOc1ccc(C(C)(O)CCN2CCOCC2)cc1 (configuration not stated) | 12.9 | –
16 | CC(=O)N1CCCc2cc(S(=O)(=O)N3CCC(C(=O)NC4CCCCC4)CC3)ccc21 | 5.19 | –
17 | CCOc1ccc(C(=O)CCC(=O)Nc2ccncc2)cc1 | -9.7 | –
18 | CCOC(=O)c1c(NC(=O)c2ccc(S(=O)(=O)N3CCCC(C)C3)cc2)sc2c1CCN(C(C)C)C2 (configuration not stated) | -4.43 | –
19 | CC(=O)OC1=C(C(C)=O)N(Cc2ccccc2)S(=O)(=O)c2ccccc21 | -20.4 | –
20 | COc1ccccc1NC(=O)CN1C(=O)c2ccccc2Sc2ccc(C(=O)N3CCCC3)cc21 | 3.29 | –
21 | COC(=O)c1ccccc1NC(=O)c1ccc2c(=O)n3c(nc2c1)CCCCC3 | 5.75 | –
22 | CCOc1ccc(-c2cc(C)n3nc(C(=O)Nc4ccc(C)c(C)c4)cc3n2)cc1 | -1.55 | –

Row | SMILES | activity change, negative = inhibition [%] | Potency
23 | Cc1ccc(Cl)cc1NC(=O)/C(C#N)=C\c1cn(Cc2ccc(F)cc2)c2ccccc12 | – | inactive
24 | COC(=O)/C=C\C(=O)Nc1cccc([N+](=O)[O-])c1 | – | 0.794 µM (active)
25 | Cc1cnc(C(=O)Oc2cccc(Cl)c2Cl)cn1 | – | 22.4 µM (active)
26 | Cc1cc(F)ccc1NC1(c2ccccc2)C(=O)c2ccccc2C1=O | 8.18 | –
27 | COC(=O)c1ccc(CSc2ccc3nnc(-c4ccccc4)n3n2)o1 | – | 56.2 µM (active)
28 | CCCN1CCN(CCCNC(=O)Cn2nc(CC)n3c(cc4occc43)c2=O)CC1 | -11.9 | –
29 | O=S(=O)(c1ccccc1)c1nc(-c2ccc(Cl)cc2Cl)oc1N1CCCCC1 | -2.81 | –
30 | Cc1ccc(-n2nnnc2CNC(=O)c2ccccc2C)cc1C | 13 | –
31 | COc1cc(-c2nc(S(=O)(=O)c3ccc(Cl)cc3)c(N(C)C)o2)cc(OC)c1OC | – | 25.1 µM (active)
32 | CCOc1ccccc1-c1cc(C(=O)N2CCOCC2)c2ccccc2n1 | 6.44 | –
33 | COc1ccc(C(CC(=O)N2CCN(c3ccccc3)CC2)c2c(O)cc(OC)cc2OC)cc1 (configuration not stated) | -0.401 | –
34 | CCOc1ccc(C(=O)N2CCN(CCc3ccccn3)CC2)cc1 | -1.65 | –
35 | C#CCOCCOCCOCCNc1nc(N2CCN(C(=O)[C@H](Cc3ccc(O)cc3)n3cc(C(N)CC(C)C)nn3)CC2)nc(N2CCN(C(=O)[C@H](CCC(=O)O)n3cc(C(N)[C@H](C)CC)nn3)CC2)n1 (some centres not stated) | -25.3 | –
36 | O=C1[C@@H]2C(c3cccnc3)=NO[C@@H]2C(=O)N1c1ccc(Cl)cc1Cl | – | 8.91 µM (active)
37 | COc1cccc(N2C(=O)CC(N3CCN(S(=O)(=O)c4ccccc4)CC3)C2=O)c1 (configuration not stated) | – | 39.8 µM (active)
38 | Cc1cc2c(cc3c(SCc4cccc(Cl)c4)nnc(C)n32)o1 | 2.97 | –
39 | CO/N=C/c1ccc(N2CCN(C(=O)c3cccc(Cl)c3)CC2)c([N+](=O)[O-])c1 | -1.75 | –
40 | CCOc1cc(NC(=O)Nc2ccccc2)c(OCC)cc1NC(=O)CC | -0.833 | –
41 | CCCCn1c(SCC(=O)N2CCC(C(=O)OCC)CC2)nc2cc(S(N)(=O)=O)ccc21 | -11.3 | –
42 | CCOC(=O)c1c(NC(=O)c2cc(-c3ccc(Cl)cc3)on2)sc2c1CCCC2 | -7.21 | –
43 | COc1ccc(CNC(=O)Cn2nnc(-c3ccc(S(C)(=O)=O)cc3)n2)cc1 | -1.93 | –
44 | CCOC(=O)c1ccc2c(c1)N(Cc1cccc(OC)c1)C(=O)c1ccccc1S2(=O)=O | 26.6 | –

Row | SMILES | activity change, negative = inhibition [%] | Potency
45 | Cc1ccc(S(=O)(=O)N2CCCc3cc(NS(=O)(=O)c4cc(C)ccc4C)ccc32)cc1 | 6.35 | –
46 | CCOc1ccccc1NC(=O)Cn1nnc(C(=O)Nc2ccc(C)c(C)c2)c1N | -7.69 | –
47 | COc1ccc2c(Sc3ccc(C)cc3)c(C(=O)NC(C)c3ccccc3)[nH]c2c1 (configuration not stated) | 5.33 | –
48 | Cc1oc2ccc(O)c(CN3CCC(C)CC3)c2c1C(=O)Nc1ccccc1 | 6.52 | –
49 | CCc1ccc(Nc2ncc3c(n2)CC(c2ccco2)CC3=O)cc1 (configuration not stated) | – | 39.8 µM (active)
50 | Cc1ccc(CN2CCC(n3nccc3NC(=O)CCCc3ccccc3)CC2)o1 | -60.4 | –
51 | O=C(CCN1CCCCC1)NCC(=O)Nc1ccc(Br)cc1C(=O)c1ccccc1 | -5.15 | –
52 | O=C(CSc1oc(-c2ccco2)nc1S(=O)(=O)c1ccc(Cl)cc1)c1ccccc1 | -4.02 | –
53 | O=[N+]([O-])c1cc(C(F)(F)F)ccc1NN=C1CCCC1 | -15.3 | –
54 | Cc1cc(C)cc(OC(C)C(=O)Nc2nc3c(s2)CCCC3)c1 (configuration not stated) | 5.35 | –
55 | CCOC(=O)c1c(S(=O)(=O)N2CCCC(C(=O)NCc3ccc(F)cc3)C2)c(C)n(CC)c1C (configuration not stated) | 2.19 | –
56 | CCCNC(=O)C1CCN(c2nc3ccc(C)cc3[nH]2)CC1 | 13.9 | –
57 | COc1ccc(CN2C(=O)C(C)S/C2=N/N=C/c2ccco2)cc1 (configuration not stated) | 0 | –
58 | Cn1cc(S(=O)(=O)N2CCC(Cc3ccccc3)CC2)c(=O)n(C)c1=O | -22.8 | –
59 | Cc1ccc(C)c(N2CCN(c3ccc4cc(S(=O)(=O)N5CCC(C)CC5)ccc4n3)CC2)c1 | 3.72 | –
60 | CCOc1cc(C(=O)Nc2nnc3n2CCS3)cc(OCC)c1OCC | 8.04 | –
61 | COc1ccc(C2=CC(c3ccccc3Cl)n3nc(-c4ccc(Cl)cc4)nc3N2)cc1 (configuration not stated) | -0.964 | –
62 | O=C(NCCCO)C(=O)Nc1c2c(nn1-c1ccccc1)CSC2 | -19.7 | –
63 | O=C(Nc1ccc2c(c1)OCO2)c1cc(-c2cccc(Cl)c2)on1 | 6.06 | –
64 | CCCN(CCC)CCNC(=O)Cn1cnc2sc(C)c(S(=O)(=O)N3CCC(C)CC3)c2c1=O | -0.546 | –
65 | COc1ccc(CC(=O)NCCc2sc3nc(-c4ccc(OC)cc4)nn3c2C)cc1 | -2.43 | –
66 | CC(=O)c1ccc(N2CCN(c3nc4c(S(=O)(=O)c5ccccc5)nnn4c4ccc(Cl)cc34)CC2)cc1 | 1.2 | –

Row | SMILES | activity change, negative = inhibition [%] | Potency
67 | O=C(/C=C/c1ccc(Cl)cc1Cl)c1cccnc1 | – | 8.91 µM (active)
68 | COc1ccc(Cl)cc1N(C)C(=O)c1cc2c(=O)oc3ccc(C)cc3c2s1 | -4.63 | –
69 | O=C(NCCCN1CCOCC1)c1ccc2c(c1)N(Cc1cccc(F)c1)C(=O)c1ccccc1S2 | – | 22.4 µM (active)
70 | CCN1CCN(C(c2ccc(C)cc2)c2c(O)cc(C)n(Cc3ccco3)c2=O)CC1 (configuration not stated) | – | 4.47 µM (active)
71 | CN(CCOc1ccccc1)C(=O)c1cc(-c2ccco2)nc2ccccc12 | – | 3.16 µM (active)
72 | Cc1nc(-c2ccc(Cl)cc2)sc1C1(C)CC(c2ccccc2F)=NO1 (configuration not stated) | -13.9 | –
73 | C#CC(C)(CC)NC(=O)Cn1nnc(-c2ccc(OCc3c(F)cccc3Cl)cc2)n1 (configuration not stated) | -0.75 | –
74 | Cc1cccc(-n2c(O)c(C=NC34CN5CN(CN(C5)C3)C4)c(=O)[nH]c2=O)c1 | – | 7.94 µM (active)
75 | Cc1c2cnn(-c3ccccc3)c(=O)c2c(C)n1C(C)C(=O)Nc1ccc(Br)cc1F (configuration not stated) | -0.551 | –
76 | C#CCOCCOCCOCCNc1nc(N2CCN(C(=O)C(Cc3ccc(O)cc3)n3cc(C(N)CC(C)C)nn3)CC2)nc(N2CCN(C(=O)C(Cc3ccc(O)cc3)n3cc(C(N)C(C)CC)nn3)CC2)n1 (configuration not stated) | -6.96 | –
77 | CC(C)(C)c1ccc(C(=O)NCC(c2ccco2)S(=O)(=O)c2ccc(F)cc2)cc1 (configuration not stated) | – | 11.2 µM (active)
78 | CCOC(=O)c1cc2c(=O)n3ccccc3nc2n(CCCOC)c1=NC(=O)C(C)(C)Oc1ccc(Cl)cc1 | 9.19 | –
79 | Cc1ccc(OC(=O)CSc2nnc(-c3cccs3)o2)cc1 | -0.547 | –
80 | COc1ccccc1CN1CCC(CNC(=O)c2cnn(-c3ccccc3Cl)c2C2CCN(C(=O)OC(C)(C)C)CC2)CC1 | 3.34 | –
81 | CCCCn1c(=O)c2oc3ccccc3c2n(CC(=O)Nc2ccccc2OC)c1=O | 9.58 | –
82 | CCOC(=O)C1CCCN(C(=O)c2ccc(CS(=O)(=O)c3ccc(Br)cc3)o2)C1 (configuration not stated) | – | 20 µM (active)
83 | Cc1ccc(Cn2c(C)nc3c(c2=O)c2nc4ccccc4nc2n3Cc2ccco2)cc1 | – | 1.41 µM (active)
84 | COc1ccc(-c2nc(CS(=O)CC(=O)NCc3ccccn3)c(C)o2)cc1 (configuration not stated) | – | 17.8 µM (active)
85 | CCn1c(COc2ccc(OC)cc2)nnc1SCC(=O)Nc1cc(OC)ccc1OC | -0.757 | –
86 | Cc1cccc(NC(=O)CSc2ncc(-c3ccccc3)[nH]2)c1C | 7.09 | –
87 | O=C1C(=O)N(CCN2CCOCC2)C(c2ccccn2)/C1=C(/O)c1ccc(Cl)cc1 (configuration not stated) | – | 20 µM (active)
88 | O=C(CCn1c(=O)c2sccc2n(Cc2ccc(F)cc2)c1=O)NCc1ccc2c(c1)OCO2 | 2.35 | –

Row | SMILES | activity change, negative = inhibition [%] | Potency
89 | CCOc1ccc(OCC)c(NC(=O)CN(c2ccc(C)cc2)S(=O)(=O)c2c(C)n[nH]c2C)c1 | 10.6 | –
90 | OC(COCc1ccco1)CN1CCN(c2ccccc2)CC1 (configuration not stated) | -1.65 | –
91 | CCCCCn1c(CCNC(=O)c2ccc(F)cc2)nc2ccccc21 | 0.666 | –
92 | CCN(CCCNC(=O)Cn1ncc2c3ccccc3n(C)c2c1=O)Cc1ccccc1 | -0.585 | –
93 | CCOc1ccccc1NC(=O)c1ccc2c(c1)CCN2S(=O)(=O)c1ccc(C)cc1 | -0.363 | –
94 | COc1ccc(OC)c(C(c2nnnn2C(C)(C)C)N2CCc3ccccc3C2)c1 (configuration not stated) | 9.36 | –
95 | Cc1nn(CC(=O)O)c(=O)c2cc3cc(F)ccc3n12 | 4.83 | –
96 | Cc1cccc(C)c1-n1ncc(C(=O)NCCCN2CCCCC2)c1C1CCN(C(=O)OC(C)(C)C)CC1 | 4.07 | –
97 | O=C(/C=C/c1ccc([N+](=O)[O-])o1)NNC(=O)c1ccc(F)cc1 | – | 11.2 µM (active)
98 | COc1ccc(N2CCN(C3=NS(=O)(=O)C(c4cccc(Br)c4)=C3C)CC2)cc1 | -3.56 | –
99 | COC(=O)c1c(C)[nH]c(C(=O)/C=C/c2ccc(Cl)cc2)c1C | -5.56 | –
100 | COc1ccccc1CNC(=O)CCCN1C(=O)NC2(CCCC2)C1=O | -11.2 | –
101 | COc1ccc(OC)c(-c2nc(C(N)=O)c3c(n2)n(-c2ccc4c(c2)OCO4)c(=O)n3C)c1 | -0.826 | –
102 | CO/N=C(\C(=O)N[C@@H]1C(=O)N2C(C(=O)O)=C(COC(C)=O)CS[C@H]12)c1csc(N)n1 (stereo in doubt) | -2.3 | –
103 | CC1=Nc2cc(C(=O)N3CCC(C)CC3)ccc2Sc2ccc(Cl)cc21 | 12.6 | –
104 | COc1ccc(NC(=O)c2ccc3oc(=O)c(S(=O)(=O)c4ccc(F)cc4)cc3c2)c(OC)c1 | 10.2 | –
105 | COc1ccccc1N1CCN(C(=O)C2CCN(S(=O)(=O)c3c(C)noc3/C=C/c3ccc(C)cc3)CC2)CC1 | -4.21 | –
106 | O=C(CSc1nc(=O)n(Cc2cccnc2)c2c1CCC2)Nc1ccc(F)cc1F | 3.22 | –
107 | COc1ccc(C2CC(c3ccc(C)cc3)Nc3ncnn32)cc1 (configuration not stated) | 7.07 | –
